“And” between values parts separate entries of the source, which are not always exact repeats. Identical values can stand only once. Records with an inconclusive call do not appear. The source made the active and inactive calls. Rule for the calls, unless noted: active = hit-call score of the fitted dose curve at least 0.9, where 1 is the maximum; inconclusive = response in the unintended direction; inactive = score below 0.9.
How the values were obtained:
[1] = read-out: ABC Transporter (ABCB1), ABCB1 (gene 5243); assay: CLD_ABCB1_6hr: CellzDirect (CLD) Gene Expression Assay for ABC Transporter (ABCB1) at 6 hours (AID 2283659);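 note: hits raise ABCB1 transcript above the DMSO vehicle baseline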
Outline: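 Primary human hepatocytes (two donor preparations) dosed daily for two days with chemicals at multiple concentrations, 0.2% DMSO vehicle; harvested 6 h post-dose. ABCB1 mRNA induction quantified by qNPA chemiluminescence; gain-of-signal fitted versus DMSO.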

[2] = read-out: Broad substrate specificity ATP-binding cassette transporter ABCG2 (Homo sapiens) (UniProt Q9UNQ0); assay: CLD_ABCG2_6hr: CellzDirect (CLD) Gene Expression Assay for ABC Transporter (ABCG2) at 6 hours (AID 2283660)
Outline: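 Primary human hepatocytes dosed daily with chemicals at multiple concentrations (0.2% DMSO vehicle), harvested 6 h after dosing. ABCG2 mRNA induction read by quantitative nuclease protection assay (qNPA) chemiluminescence; gain of signal fitted against DMSO baseline.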

[3] = read-out: xenobiotic metabolism (CYP1A1), CYP1A1 (gene 1543); assay: CLD_CYP1A1_6hr: CellzDirect (CLD) Gene Expression Assay for xenobiotic metabolism (CYP1A1) at 6 hours (AID 2283661);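 for AC50: potency for transcript induction above DMSO vehicle baseline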
Outline: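 Primary human hepatocytes from two donors, compound versus 0.2% DMSO vehicle. CYP1A1 mRNA measured 6 h after dosing by quantitative nuclease protection assay with chemiluminescent read-out; induction fitted relative to DMSO, cytotoxicity flagged by microscopy.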

[4] = read-out: xenobiotic metabolism (CYP1A2), CYP1A2 (gene 1544); assay: CLD_CYP1A2_6hr: CellzDirect (CLD) Gene Expression Assay for xenobiotic metabolism (CYP1A2) at 6 hours (AID 2283663);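 for AC50: potency is for induction meaning a rise in mRNA above DMSO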
Outline: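 Primary human hepatocytes from two donor preparations, dosed daily with multiple concentrations in 0.2% DMSO and harvested at 6 h. CYP1A2 mRNA induction measured by chemiluminescent qNPA, gain of signal fitted against DMSO; cytotoxicity flagged morphologically.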

[5] = read-out: alkyl and aryl transferase (GSTA2), GSTA2 (gene 2939); assay: CLD_GSTA2_6hr: CellzDirect (CLD) Gene Expression Assay for alkyl and aryl transferase (GSTA2) at 6 hours (AID 2283666)
Outline: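 Primary human hepatocytes from two donor preparations were dosed daily with fresh compound at multiple concentrations, 0.2% DMSO vehicle. GSTA2 mRNA was measured at 6 hours by qNPA chemiluminescence; induction fitted relative to DMSO, with cytotoxicity flagged morphologically.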

[6] = tested on: Thyroperoxidase (TPO), gene 54314; assay: CCTE_Simmons_AUR_rTPO: CCTE's Amplex UltraRed Assay for Thyroperoxidase (TPO) Inhibition, Simmons Lab (AID 2283662);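 for AC50: potency for loss of signal meaning inhibition of peroxidase activity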
Outline: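 Rat thyroid microsomes (5 ug protein) with 25 uM Amplex UltraRed and 300 uM H2O2 in 200 mM phosphate buffer, 30 min at 37C in dark; fluorescence 544/590 nm. Eight concentrations, 5 nM–87.5 uM final, 0.5% DMSO, triplicate biological replicates.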

[7] = CCTE_Simmons_CellTiterGLO_HEK293T: Viability Assessment in CCTE's Assays for Thyroperoxidase (TPO) Inhibition, Simmons Lab (AID 2283665);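 for AC50: cells exposed to compound for 24 h before readout; actives reduce ATP signal below DMSO vehicle meaning cytotoxicity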
Outline: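 Cytotoxicity counter-screen: human HEK293T cells in low-serum (1% FBS) medium receive test chemical, 5 nM to 87.5 uM final, for 24 h; ATP is quantified by luciferase luminescence.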

[8] = Tanguay_ZF_120hpf_TR_legacy: (Legacy) Oregon State University Tanguay Lab 120 Hour Post-fertilization zebrafish Assay for Touch Response (AID 2283667)
Outline: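 5D WT embryos; static exposure to 120 hpf, 28C, sealed/dark; DMSO 0.64% v/v final. TR scored present/absent; dead embryos excluded. Pos ctrl 5uM trimethyltin chloride.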

[9] = read-out: solute carrier (SLC10A1), SLC10A1 (gene 6554); assay: LTEA_HepaRG_SLC10A1: Life Technologies and Expression Analysis (LTEA) Assay for solute carrier (SLC10A1) using HepaRG (AID 2283657; active = hit-call score of the fitted dose curve at least 0.9, where 1 is the maximum; inactive = score below 0.9); details: mRNA level, 48 h; actives raise or lower the signal
Outline: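 Transcript levels were measured by qRT-PCR after human HepaRG cells received test chemical for 48 hours, up to 100 uM in half-log dilutions. Values come from bidirectional concentration-response fitting relative to 0.5% DMSO vehicle.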

[10] = read-out: matrix metalloproteinase-1 (MMP1), MMP1 (gene 4312); assay: LTEA_HepaRG_MMP1: Life Technologies and Expression Analysis (LTEA) Assay for matrix metalloproteinase-1 (MMP1) using HepaRG (AID 2283658; active = hit-call score of the fitted dose curve at least 0.9, where 1 is the maximum; inactive = score below 0.9); details: mRNA level, 48 h; actives raise or lower the signal
Outline: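 In this screen, human liver HepaRG cultures receive each chemical in duplicate for 48 h (top 100 uM, 0.5% DMSO). MMP1 expression is then quantified by TaqMan qRT-PCR with ACTB/GAPDH/POLR2A normalization.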

Measured: AC50

Sequence of Broad substrate specificity ATP-binding cassette transporter ABCG2 (Homo sapiens) (Q9UNQ0 whole entry, looked up): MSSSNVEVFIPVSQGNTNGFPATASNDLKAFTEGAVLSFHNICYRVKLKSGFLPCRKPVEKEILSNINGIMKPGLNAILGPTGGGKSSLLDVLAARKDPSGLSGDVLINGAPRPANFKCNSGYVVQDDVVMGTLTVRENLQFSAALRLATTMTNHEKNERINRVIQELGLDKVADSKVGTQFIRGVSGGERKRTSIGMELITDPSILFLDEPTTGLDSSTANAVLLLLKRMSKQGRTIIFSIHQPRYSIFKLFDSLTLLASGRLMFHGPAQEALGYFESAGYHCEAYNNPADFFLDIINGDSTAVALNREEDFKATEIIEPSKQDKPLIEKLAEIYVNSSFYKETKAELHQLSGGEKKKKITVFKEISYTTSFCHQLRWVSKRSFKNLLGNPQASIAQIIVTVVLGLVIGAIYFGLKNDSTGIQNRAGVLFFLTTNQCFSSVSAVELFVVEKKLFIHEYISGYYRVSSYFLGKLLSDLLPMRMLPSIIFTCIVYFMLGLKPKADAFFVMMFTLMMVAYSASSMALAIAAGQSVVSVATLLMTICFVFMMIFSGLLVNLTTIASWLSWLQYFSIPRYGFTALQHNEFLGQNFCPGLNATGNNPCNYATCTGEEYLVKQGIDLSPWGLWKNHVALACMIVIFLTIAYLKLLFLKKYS

CCCN(CC)CC1COC2(CCC(C(C)(C)C)CC2)O1 (stereo unspecified)
inactive: [1] | [2] | [3] | [4] | [5]

COP(=S)(OC)SCn1nnc2ccccc2c1=O
inactive: [1] | [2] | [5] | [8]
active: [3] 6.49 µM | [6] 6.68 µM | [4] 5.35 µM | [7] 53.8 µM

CCOc1cc(C(C)(C)C)ccc1C1COC(c2c(F)cccc2F)=N1 (stereo unspecified)
inactive: [1] | [2] | [3] | [4] | [5] | [8]

CN=C=S
inactive: [9] | [10] | [1] | [2] | [3] | [5] | [8]

CCC(C)n1c(=O)[nH]c(C)c(Br)c1=O (stereo unspecified)
active: [9] 21 µM | [3] 7.21 µM | [4] 9.68 µM
inactive: [10] | [8]

CCOc1nc(F)cc2nc(S(=O)(=O)Nc3c(Cl)cccc3Cl)nn12
active: [6] 26.5 µM
inactive: [1] | [2] | [3] | [4] | [7] | [8]

N#CN=C1SCCN1Cc1ccc(Cl)nc1
inactive: [1] | [2] | [3] | [5] | [8]

CC(C)NC(=O)N1CC(=O)N(c2cc(Cl)cc(Cl)c2)C1=O
active: [3] 8.11 µM | [4] 20 µM
inactive: [1] | [2] | [8]

Cc1c(COC(=O)[C@@H]2[C@H](/C=C(\Cl)C(F)(F)F)C2(C)C)cccc1-c1ccccc1
inactive: [1] | [2] | [3] | [8]

CC(C)N1C(=O)N(c2ccccc2)CSC1=NC(C)(C)C
inactive: [1] | [2] | [3] | [4] | [5] | [8]

COCC(C)N(C(=O)CCl)c1c(C)csc1C (stereo unspecified)
inactive: [1] | [2] | [3] | [4] | [5]
active: [8] 26.3 µM

COCc1cnc(C2=NC(C)(C(C)C)C(=O)N2)c(C(=O)O)c1 (stereo unspecified)
inactive: [1] | [2] | [5] | [8]

COP(=O)(OC)O/C(C)=C/C(=O)N(C)C
inactive: [1] | [2] | [3] | [4] | [5] | [8]

CCOP(=O)(OCC)Oc1nc(Cl)c(Cl)cc1Cl
inactive: [1] | [2] | [5] | [8]
active: [3] 3.92 µM | [6] 29 µM | [4] 5.84 µM | [7] 81.5 µM

CCOc1nc(C(Cl)(Cl)Cl)ns1
active: [3] 8.85 µM | [7] 82.9 µM and 70.4 µM
inactive: [1] | [2] | [6] | [4] | [5] | [8]

COc1ccc(-c2ccccc2)cc1NNC(=O)OC(C)C
inactive: [1] | [2] | [8]
active: [3] 0.429 µM | [6] 1.84 µM | [4] 0.798 µM | [7] 42.4 µM

CC(C)Oc1cccc(NC(=O)c2ccccc2C(F)(F)F)c1
inactive: [10] | [1] | [4] | [5] | [8]
active: [9] 74 µM | [3] 3 µM

CC1(C)C(C=C(Cl)Cl)C1C(=O)OC(C#N)c1cccc(Oc2ccccc2)c1 (stereo unspecified)
inactive: [1] | [2] | [5] | [8]
active: [3] 2.78 µM | [4] 2.15 µM

O=C1C2CC=CCC2C(=O)N1SC(Cl)(Cl)Cl (stereo unspecified)
inactive: [1] | [2] | [5] | [8]

CC1(C)CON(Cc2ccccc2Cl)C1=O
inactive: [1] | [2] | [3] | [4] | [5] | [8]

Nc1c(Cl)c(Cl)nc(C(=O)O)c1Cl
active: [3] 20 µM | [4] 33 µM
inactive: [9] | [10] | [1] | [2] | [5] | [8]

CC(C)C1(C)N=C(c2ncccc2C(=O)O)NC1=O (stereo unspecified)
inactive: [1] | [2] | [5] | [8]
active: [3] 1.9 µM | [4] 1.89 µM

CCCCC(C#N)(Cn1cncn1)c1ccc(Cl)cc1 (stereo unspecified)
inactive: [10] | [1] | [4]
active: [9] 83.9 µM | [3] 3.97 µM | [8] 50.7 µM

Cc1cnc(C2=NC(C)(C(C)C)C(=O)N2)c(C(=O)O)c1 (stereo unspecified)
inactive: [1] | [2] | [3] | [6] | [4] | [7] | [5] | [8]

COC(=O)NS(=O)(=O)c1ccc(N)cc1
active: [6] 20.2 µM
inactive: [1] | [2] | [3] | [5] | [8]

C=CCOC(=O)C(C)(C)OC(=O)c1cc(-n2c(=O)cc(C(F)(F)F)n(C)c2=O)ccc1Cl
inactive: [1] | [2] | [3] | [4] | [5]

Cc1ccc(N=CN(C)C=Nc2ccc(C)cc2C)c(C)c1
inactive: [1] | [2] | [4] | [5] | [8]

CC1(C)CCC(=Cc2ccc(Cl)cc2)C1(O)Cn1cncn1 (stereo unspecified)
inactive: [1] | [2] | [4] | [5] | [8]
active: [3] 0.00693 µM

Nc1c(Cl)c(F)nc(OCC(=O)O)c1Cl
inactive: [1] | [2] | [3] | [4] | [8]

CCCCC(O)(Cn1cncn1)c1ccc(Cl)cc1Cl (stereo unspecified)
active: [3] 0.532 µM
inactive: [1] | [2] | [4] | [8]

CC(C)(C)C(=O)C(Oc1ccc(Cl)cc1)n1cncn1 (stereo unspecified)
active: [3] 3.97 µM | [4] 12.4 µM
inactive: [1] | [2] | [5] | [8]

Reference: PubChem BioAssay (EPA / NIEHS)
